Measured values from the supplement of paper PMC11219838.
A number with no mark means an inactive call.

Key:
Settings in all cases: 60 µM; 5 days; temperature: 20 °C
Meloidogyne hapla J2 = experiment: proportion of mobile M. hapla J2 relative to DMSO control (fraction of DMSO control); higher = more viable, less nematicidal, active = 0.7 or less
How it was run: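 About 25 M. hapla J2 were added per 96-well well in distilled water, and compound was pinned to 60 µM final (0.6% v/v DMSO). Sealed plates were shaken at 200 rpm for 5 days at 20 °C, then 2 µL 1 M NaOH was added before microscopic mobility scoring. Mobility was divided by the mean of eight DMSO wells on the same plate, and two biological replicates were averaged.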

[1] = test system: Caenorhabditis elegans dauer (daf-2(e1370)); experiment: proportion of mobile C. elegans dauer larvae relative to DMSO control (fraction of DMSO control); higher = more viable, less nematicidal, active = 0.63 or less; extreme values may be limits of the assay
How it was run: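 Synchronized C. elegans larvae were kept for 48 h at 25 °C on MYOB plates seeded with E. coli OP50 to induce dauer formation, and roughly 20 dauers were transferred into each well of a 96-well plate containing liquid NGM. Compound was pinned in to a final concentration of 60 µM with 0.6% v/v DMSO, and the sealed plates were shaken at 200 rpm for 5 days at 20 °C. The fraction of mobile worms was scored under a dissection microscope against DMSO-only wells and averaged across two biological replicates.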

Ditylenchus dipsaci = experiment: proportion of mobile D. dipsaci (mixed stage) relative to DMSO control (fraction of DMSO control); higher = more viable, less nematicidal, active = 0.86 or less; extreme values may be limits of the assay
How it was run: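 D. dipsaci were grown on pea plants in Gamborg B-5 agar and extracted through a filter funnel into water, and about 20 worms were added per 96-well well in distilled water. Compound was pinned to 60 µM final (0.6% v/v DMSO), and sealed plates were shaken at 200 rpm for 5 days at 20 °C. After 2 µL 1 M NaOH was added, mobile worms were scored microscopically. Mobility was expressed relative to DMSO controls and averaged over two biological replicates.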

| SMILES | proportion of mobile M. hapla J2 (Meloidogyne hapla J2) | proportion of mobile C. elegans dauer larvae [1] | proportion of mobile D. dipsaci (Ditylenchus dipsaci) |
| --- | --- | --- | --- |
| CCc1cccc(CC)c1NC(=O)CSc1nnc(-c2ccccc2OC)o1 | 0.758 | 1 | 1 |
| Cc1cccc(-c2nnc(SCC(=O)Nc3ccccc3F)o2)c1 | 0.753 | 1 | 1 |
| Cc1ccc(-c2nnc(SCC(=O)Nc3ccccc3)o2)cc1 | 0.996 | 1 | 1 |
| COc1ccc(Br)cc1-c1noc(-c2ccncc2)n1 | 0.759 | 1 | 1 |
| Cn1c(SCc2nnc(-c3ccccc3)o2)nnc1-c1ccco1 | 0.827 | 1 | 1 |
| Cc1ccc(-c2nc(-c3ccncc3)no2)cc1Cl | 0.852 | 1 | 1 |
| COc1ccc(Cl)cc1NC(=O)CSc1nnc(-c2ccc(C)cc2)o1 | 0.982 | 1 | 1 |
| CCNC(=O)c1ccccc1-c1nc(-c2ccccc2)no1 | 0.908 | 1 | 1 |
| CCOc1nc(-c2ccccc2)ccc1-c1noc(-c2cccc(C)c2)n1 | 0.805 | 1 | 1 |
| CCOc1nc(-c2ccc(C)cc2)ccc1-c1noc(-c2cccnc2)n1 | 0.842 | 1 | 1 |
| Brc1ccc(-c2nc(-c3cccnc3)no2)cc1 | 0.984 | 0.552 (active) | 1 |
| C=CCOc1ccc(-c2nc(-c3cccnc3)no2)cc1 | 0.965 | 0.5 (active) | 0.5 (active) |
| COc1cccc(NC(=O)c2ccccc2-c2nc(-c3ccccc3Cl)no2)c1 | 0.918 | 1 | 1 |
| COc1cccc(-c2noc(COc3ccc(C)cc3C)n2)c1 | 0.941 | 1 | 1 |
| CC1CCN(C(=O)CSc2nnc(-c3cc4ccccc4o3)o2)CC1 | 0.996 | 1 | 1 |
| CCOc1cc(-c2nc(-c3ccc(OC)cc3)no2)cc(OCC)c1OCC | 0.998 | 1 | 1 |
| Cc1ccccc1-c1nnc(SCc2ccc(F)cc2)o1 | 0.939 | 1 | 1 |
| c1ccc(-c2nnc(SCc3cccnc3)o2)cc1 | 0.92 | 1 | 0.75 (active) |
| Brc1ccc(OCc2nc(-c3cccs3)no2)cc1 | 0.963 | 1 | 1 |
| COc1ccc(-c2nnc(SCc3ccccc3C)o2)cc1 | 0.942 | 1 | 1 |
| Cc1ccc(OCc2nc(-c3cccnc3)no2)cc1C | 1.02 | 1 | 1 |
| Cc1ccc(C(=O)CSc2nnc(-c3ccco3)o2)o1 | 0.906 | 1 | 1 |
| Cc1ccccc1OCc1nc(-c2ccc(Cl)cc2)no1 | 1.04 | 1 | 1 |
| Cc1ccc(-c2noc(-c3ccc(C)cc3Cl)n2)cc1 | 0.893 | 1 | 1 |
| Cc1ccc(OCc2nc(-c3ccccc3Cl)no2)c(C)c1 | 1 | 1 | 1 |

| SMILES | proportion of mobile M. hapla J2 (Meloidogyne hapla J2) | proportion of mobile C. elegans dauer larvae [1] | proportion of mobile D. dipsaci (Ditylenchus dipsaci) |
| --- | --- | --- | --- |
| Cn1c(SCc2cccc(F)c2)nnc1-c1ccco1 | 0.929 | 1 | 1 |
| COc1ccc(Cl)cc1-c1noc(-c2ccc(Cl)cc2)n1 | 0.906 | 1 | 1 |
| CCOc1ccc(-c2noc(-c3ccncc3)n2)cc1OC | 1 | 1 | 1 |
| Cc1ccc(-c2noc(-c3ccc(-n4nncc4C)cc3)n2)cc1 | 0.978 | 1 | 1 |
| CCSc1nnc(-c2ccc(Cl)cc2)o1 | 0 (active) | 0 (active) | 0 (active) |
| Cc1cc(C)nc(SCc2nc(-c3ccccc3)no2)n1 | 1.05 | 1 | 1 |
| Cc1cc(Br)ccc1OCc1nc(-c2ccncc2)no1 | 1.01 | 1 | 1 |
| O=C(CSc1nnc(-c2ccco2)o1)c1ccccc1 | 0.974 | 1 | 1 |
| COc1ccc(-c2noc(-c3cccc(F)c3)n2)cc1 | 1 | 1 | 1 |
| CC(Sc1nnc(-c2cccnc2)o1)C(=O)c1ccccc1 (stereo not given) | 1.03 | 1 | 1 |
| CC(C)C(=O)Nc1ccccc1-c1nc(-c2ccccn2)no1 | 0.995 | 1 | 1 |
| COc1ccc(Cl)cc1NC(=O)CSc1nnc(-c2ccco2)o1 | 0.917 | 1 | 1 |
| COc1cccc(-c2nnc(SCc3ccccc3)o2)c1 | 0.985 | 1 | 1 |
| Clc1ccccc1OCc1nc(-c2ccccn2)no1 | 1 | 1 | 1 |
| Cc1cc(C)cc(NC(=O)CSc2nnc(-c3ccccc3)o2)c1 | 1.04 | 1 | 1 |
| COc1ccc(C(=O)CSc2nnc(-c3ccccc3)o2)cc1 | 0.987 | 1 | 1 |
| Clc1ccccc1-c1noc(COc2ccc(Br)cc2)n1 | 1.05 | 1 | 1 |
| Cc1ccccc1-c1noc(COc2ccccc2)n1 | 0.764 | 1 | 1 |
| COc1ccc(-c2nc(-c3ccc(Cl)cc3)no2)cc1 | 1 | 1 | 1 |
| c1ccc(COc2cccc(-c3nc(-c4ccncc4)no3)c2)cc1 | 0.915 | 1 | 1 |
| Cc1ccc(Cl)cc1NC(=O)CSc1nnc(-c2ccncc2)o1 | 0.913 | 1 | 1 |
| COc1ccc(-c2noc(COc3ccccc3C)n2)cc1 | 1.03 | 1 | 1 |
| Fc1ccccc1OCc1nc(-c2ccc(Cl)cc2)no1 | 1 | 1 | 1 |
| Cc1ccc(-c2nnc(SCc3ccc(Br)cc3)o2)cc1 | 0.923 | 1 | 1 |
| Fc1ccc(-c2noc(-c3ccc(Cl)cc3)n2)cc1 | 1.03 | 1 | 1 |

| SMILES | proportion of mobile M. hapla J2 (Meloidogyne hapla J2) | proportion of mobile C. elegans dauer larvae [1] | proportion of mobile D. dipsaci (Ditylenchus dipsaci) |
| --- | --- | --- | --- |
| Cc1ccc(-c2nc(-c3ccccc3)no2)cc1 | 1.04 | 1 | 1 |
| Cc1cc(OCc2nc(-c3ccncc3)no2)c(C)cc1Br | 0.866 | 1 | 1 |
| Cc1cc(Br)ccc1OCc1nc(-c2cccnc2)no1 | 1.05 | 1 | 1 |
| Fc1ccc(-c2nc(-c3ccc(Br)cc3)no2)cc1 | 0.848 | 1 | 1 |
| COc1ccc(-c2noc(COc3ccc(Cl)c(C)c3)n2)cc1 | 1.02 | 1 | 1 |
| COC(=O)c1ccc(CSc2nnc(-c3ccc(OC)cc3)o2)cc1 | 1.02 | 1 | 1 |
| Cc1cc(OCc2nc(-c3ccccn3)no2)ccc1Cl | 0.834 | 1 | 1 |
| COc1ccccc1-c1nnc(SCC(=O)Nc2ccc(C)cc2)o1 | 1.03 | 1 | 0.885 |
| COc1cccc(-c2noc(COc3ccc(Br)cc3)n2)c1 | 0.942 | 1 | 1 |
| CCOc1ccccc1-c1nc(-c2ccc(Cl)cc2)no1 | 0.856 | 1 | 1 |
| CC(Sc1nnc(-c2ccco2)o1)C(=O)NC(c1ccccc1)c1ccccc1 (stereo not given) | 1.05 | 1 | 1 |
| O=C(NCc1cccnc1)c1ccccc1-c1nc(-c2ccccc2Cl)no1 | 0.771 | 1 | 1 |
| Fc1ccc(OCc2nc(-c3ccccc3)no2)cc1 | 1.02 | 1 | 1 |
| COc1cccc(-c2noc(-c3ccc(C)cc3)n2)c1 | 0.948 | 0 (active) | 1 |
| CCOc1ccc(NC(=O)CSc2nnc(-c3ccncc3)o2)cc1 | 0.897 | 1 | 1 |
| N#Cc1ccc(OCc2nc(-c3cccs3)no2)cc1 | 0.908 | 1 | 1 |
| Cc1ccccc1CSc1nnc(-c2ccccc2Cl)o1 | 0.888 | 1 | 1 |
| CCCOc1ccc(-c2nc(-c3cccnc3)no2)cc1 | 0.945 | 1 | 1 |
| Cc1nc(CSc2nnc(-c3ccc(Cl)cc3)o2)cs1 | 0.947 | 1 | 1 |
| Cc1cccc(-c2noc(-c3ccc(Cl)cc3)n2)c1 | 1.05 | 1 | 1 |
| COc1ccc(CC(=O)Nc2ccc(-c3noc(-c4ccccc4Br)n3)cc2)cc1 | 1.08 | 1 | 1 |
| Clc1ccc(OCc2nc(-c3ccccc3)no2)c(Cl)c1 | 0.796 | 1 | 1 |
| CCSc1nnc(-c2ccc(Cl)cc2Cl)o1 | 0.607 (active) | 0 (active) | 0.739 (active) |
| CCn1c(C)cc(C(=O)CSc2nnc(-c3ccccc3)o2)c1C | 0.962 | 1 | 1 |
| COc1cccc(-c2noc(COc3ccccc3Cl)n2)c1 | 0.998 | 1 | 1 |
